# Test results reported in the supplement of paper PMC4894684.
# Counter-ions that a name gives are not always drawn. ± gives the standard deviation of the averaged measurements.
# Tested on: Toxoplasma gondii RH (in HFF)
# Assay: parasite growth relative to the screen mean (all compounds = 100%); higher = less inhibition of parasite growth
# Details: 5 µM; 72 h; oxygen 21 %
# Summary of the method: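 RH β-Gal–GFP Toxoplasma at MOI 1:5 was used to infect confluent human foreskin fibroblasts in 96-well plates within 2 h of pin-transferring compounds to 5 µM final. After 72 h at 21% O2, parasite number was determined by CPRG β-Gal assay against standard curves on the same plate. Growth is relative to the screen mean and averaged over two screens, with all compounds = 100%.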
row,SMILES,parasite growth
1,NCCCCCCCCCCNS(=O)(=O)c1cccc2c(Cl)cccc12 [A-7 hydrochloride],142 ± 17%
2,CN(C(=O)CCCOc1ccc2[nH]c(=O)ccc2c1)C1CCCCC1 [Cilostamide],69.6 ± 26%
3,O=C(O)c1ccc(-c2ccc3cc(O)c(C45CC6CC(CC(C6)C4)C5)cc3c2)cc1,146 ± 18%
4,C[C@@H](NCc1cc(Br)cc2[nH]c(=O)c(=O)[nH]c12)P(=O)(O)O,109 ± 3.7%
5,Nc1nc(N)nc(-c2cc(Cl)ccc2Cl)n1 [Irsogladine maleate],127 ± 27%
6,Cc1ccc2c(c1)C(=O)C1(O)CCN(c3ccccc3)C1=N2 (racemic) [(±)-Blebbistatin],161 ± 15%
7,CS(=O)(=O)CCNCc1nc(-c2ccc3ncnc(Nc4ccc(OCc5cccc(F)c5)c(Cl)c4)c3c2)cs1,63.4 ± 19%
8,Cc1[nH]c(/C=C2\C(=O)Nc3ccccc32)c(C)c1CCC(=O)O,102 ± 8.8%
9,Cc1ccc2c(=O)c3ccccc3n(CCCN)c2c1C,< 0%
10,CC(=O)N(O)[C@@H]1c2cc(C#N)ccc2OC(C)(C)[C@H]1O,92.8 ± 30%
11,NC(N)=NC(N)=Nc1cccc(Cl)c1 [m-Chlorophenylbiguanide hydrochloride],133 ± 15%
12,Cc1ccc(CC2(O)CCN(CCOc3ccc(O)cc3)CC2)cc1,111 ± 35%
13,CC(C)[C@H](CO)Nc1nc(Nc2ccc(C(=O)O)c(Cl)c2)c2ncn(C(C)C)c2n1 [Purvalanol B],141 ± 2.9%
14,COc1cccc(/C=N/N=C/c2cccc(OC)c2)c1,135 ± 4.2%
15,COc1ccc(Nc2ncnc3ccc(OC)cc23)cc1 [MPMQ hydrochloride],146 ± 14%
